Results taken from PubChem BioAssay (NCI).
The panel holds about 79,000 compounds, 15% with a hit somewhere; the sample as a whole holds those more often. The source made the active and inactive calls. Cut-off read from the data, not from the text of the source: active = growth inhibition above about 70%; inactive = the rest. Where a SMILES comes first, the peptide text is derived from it. The star is where a group is joined. Cbz = O=C(OCc1ccccc1)*; Boc = CC(C)(C)OC(=O)*; tBu = CC(C)(C)*

Legend:
[1] = NCI Yeast Anticancer Drug Screen. Data for the rad50 strain (AID 155);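 note: 0% = growth of vehicle-only cultures of the same strain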; details: S. cerevisiae rad50 strain growth inhibition, stronger effect = higher value; at 50.0 µM unless noted
Method in brief: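 Yeast carrying a defined DNA repair defect were exposed to test compounds, and growth was compared with vehicle-treated controls to give percent inhibition.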

[2] = NCI Yeast Anticancer Drug Screen. Data for the mec2-1 strain (AID 157); details: S. cerevisiae mec2-1 strain, stronger effect = higher value; at 50.0 µM unless noted
Method in brief: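 Strain: mec2-1 (DNA repair/cell cycle alteration). Compound exposure, then growth measured; inhibition expressed relative to vehicle.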

[3] = NCI Yeast Anticancer Drug Screen. Data for the sgs1 mgt1 strain (AID 161);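 note: 0% = growth of cultures given vehicle only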; details: S. cerevisiae sgs1 mgt1 strain, stronger effect = higher value; at 50.0 µM unless noted
Method in brief: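 Mutant yeast exposed to compound; growth scored against vehicle-only wells.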

[4] = NCI Yeast Anticancer Drug Screen. Data for the cln2 rad14 strain (AID 165);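 note: 0% = growth equal to vehicle treated cultures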; details: S. cerevisiae cln2 rad14 strain, stronger effect = higher value; at 50.0 µM unless noted
Method in brief: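 Compounds are applied to the cln2 rad14 yeast strain, and growth is then compared with that of vehicle-treated cultures to give inhibition.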

[5] = NCI Yeast Anticancer Drug Screen. Data for the bub3 strain (AID 167); details: S. cerevisiae bub3 mutant strain, stronger effect = higher value; at 50.0 µM unless noted
Method in brief: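 Compounds were applied to a genetically altered yeast strain carrying a cell-cycle control defect. Growth inhibition was scored against vehicle-treated controls.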

[6] = NCI Yeast Anticancer Drug Screen. Data for the mlh1 rad18 strain (AID 175); details: S. cerevisiae mlh1 rad18 strain growth inhibition, stronger effect = higher value; at 50.0 µM unless noted
Method in brief: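 Read-out is yeast growth inhibition, calculated against vehicle-only controls. The compound was applied to a strain engineered with DNA damage repair alterations.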

Measured: growth inhibition

CC(OC(C)(C)C)C(NC(=O)C(CCCCNC(=O)OC(C)(C)C)NC(=O)C(Cc1c[nH]c2ccccc12)NC(=O)C(Cc1ccccc1)NC(=O)OCc1ccccc1)C(=O)NC(Cc1ccccc1)C(=O)O (centres undefined) (Cbz-FWK(Boc)T(tBu)F-OH; configuration not given here)
inactive: [1] -10.3% | [2] -16.6% | [3] -24.2% | [4] 24.4% | [5] 1.3% | [6] -19.4%

COc1ccc2c(c1)OC[C@@H]1c3cc(NC(=O)c4ccccc4)c(OCc4ccccc4)cc3N(S(=O)(=O)c3ccccc3)[C@H]21
inactive: [1] -23.9% | [2] -13.9% | [3] -2.1% | [4] -2.5% | [5] -9% | [6] 9.4%

CN(C)C(=S)Oc1ccc(-c2c(-c3ccccc3)oc3ccc4ccccc4c23)cc1
inactive: [1] 28.2% | [2] -4.05% | [3] 7.95% | [4] 10.8% | [5] -0.1% | [6] 9.4%

CCOC(=O)C(CCc1ccccc1[N+](=O)[O-])(CCc1ccccc1[N+](=O)[O-])C(=O)OCC
inactive: [1] 12.3% | [2] -0.7% | [3] 6.35% | [4] -9% | [5] 10.7% | [6] 37.7%

CC(=O)OC1CC2C3CCc4cc(O)ccc4C3CCC2(C)C1 (centres undefined)
inactive: [1] 22.4% | [2] -15.8% | [3] -8% | [4] 6.7% | [5] -0.05% | [6] 3.2%

Cc1cccc(C)c1NC(=S)N/C=C(\C#N)C(N)=O
inactive: [1] -53.2% | [2] -72.2% | [3] -25% | [4] -21.6% | [5] -8.65% | [6] -49.4%

O=S1(=O)c2ccccc2Nc2cc3ccccc3cc21
inactive: [1] 6.75% | [2] 2.4% | [3] 0.85% | [4] -11.5% | [5] -2.55% | [6] 6.25%

Cc1cc(=O)[nH]c(NNC(C#N)c2ccc(O)cc2)n1 (centres undefined)
inactive: [1] -26% | [2] -51.3% | [3] -48.4% | [4] -7.6% | [5] -18.6% | [6] -41.8%

CCOC(=O)/C(Cc1cc[n+]([O-])cc1)=N/O
inactive: [1] 33.5% | [2] 27.3% | [3] 15.2% | [4] 13.5% | [5] 13.6% | [6] 20.5%

CCCCC(NC(=O)c1ccc2ccccc2n1)C(=O)O (centres undefined)
inactive: [1] -0.35% | [2] 9% | [3] 1.5% | [4] 7.35% | [5] -8.7% | [6] 20.2%

c1ccc(CSCc2cnc[nH]2)cc1
inactive: [1] -1.3% | [2] 0.6% | [3] -1.95% | [4] 14.8% | [5] 5.7% | [6] -6.95%

CN(C)c1ccc(/C=C2\C[N+](C)(C)C/C(=C\c3ccc(N(C)C)cc3)C2=O)cc1
inactive: [1] 6.9% | [2] 3.4% | [3] 9.35% | [4] -2.55% | [5] -3.45% | [6] 32.8%

CCOC(=O)CN(Cn1cncn1)Cn1cncn1
inactive: [1] 26% | [2] 5.55% | [3] 22.2% | [4] -30.2% | [5] -43.4% | [6] 10.8%

Cc1ccc(C(=O)C[n+]2ccc3ccccc3c2)c(O)c1
inactive: [1] -17.1% | [2] -17.9% | [3] -20.2% | [4] -51.9% | [5] -14.3% | [6] 1.25%

CN(C)c1ccc(C(c2ccc(C(c3ccc(N(C)C)cc3)c3ccc(N(C)C)cc3)cc2)c2ccc(N(C)C)cc2)cc1
inactive: [1] -6.55% | [2] 4.8% | [3] -22.1% | [4] -0.8% | [5] -10.8% | [6] 14.6%

CC(C)/C(Cl)=N/OC(=O)Nc1ccc(F)c(Cl)c1
active: [3] 89.3%
inactive: [1] 37.4% | [2] 35.3% | [4] -1.3% | [5] 60.8% | [6] -36.8%

Cc1sc2nc3n(c(=O)c2c1C)N=CN(c1ccc(Cl)cc1)C3
inactive: [1] 5.5% | [2] 5.1% | [3] 7.8% | [4] -3.15% | [5] 0.05% | [6] -45.2%

COc1ccc(C(=O)/C=C/N)c(OC)c1
inactive: [1] 17.3% | [2] -25.4% | [3] 5.45% | [4] 20% | [5] 9.35% | [6] 10.9%

COc1cc(C(C)=O)ccc1OCOc1ccc(C(C)=O)cc1OC
inactive: [1] -4.65% | [2] -23.6% | [3] -3.7% | [4] -43% | [5] 5.95% | [6] -5.55%
